Data published in PubChem BioAssay (Tox21).
Values without a mark were called inactive. Results filed as inconclusive are left out. Entries that show only a call come without a potency. Activity calls are given as the source filed them. Unless noted, calls follow the shape of the full dose curve.

Assays:
[1] = Nuclear factor erythroid 2-related factor 2/antioxidant responsive element (Nrf2/ARE) small molecule agonists: qHTS cell viability counter screen in human keratinocytes (AID 1919968; active = well fitted curve in the direction sought with a large enough effect in the repeat runs; an effect the other way counts as inactive or inconclusive; also: nearly all actives have a fitted effect of over 55% in size; also: potency is read from the fitted curve at half-maximal effect)
Method in brief: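 KeratinoSens HaCaT cells, 1,500/well, preincubated 5 h, then exposed to compounds in DMSO for 23 h at 37 C/5% CO2. Viability read as CellTiter-Fluor fluorescence after 1 h, in the same wells as the ARE-luciferase read.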

[2] = Nuclear factor erythroid 2-related factor 2/antioxidant responsive element (Nrf2/ARE) small molecule agonists: luciferase reporter gene qHTS assay in human keratinocytes (AID 1919969); also: nearly all actives have a fitted effect of over 35% in size; also: potency is read from the fitted curve at half-maximal effect
[3] = target: Gonadotropin-releasing hormone receptor (Homo sapiens) (UniProt P30968); test: Human gonadotropin-releasing hormone receptor (GnRHR) small molecule agonists, calcium flux assay in GnRHR-HEK293 cells (AID 1920063); also: nearly all actives have a fitted effect of over 35% in size
Method in brief: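 HEK293 cells stably expressing human GnRHR were dye-loaded for 1 h at 37 C. Compound was added in agonist mode and fluorescence (Ex/Em 480/540) recorded kinetically for 3 min. Fifteen concentrations, triplicates.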

[4] = target: KiSS-1 receptor (Homo sapiens) (UniProt Q969F8); test: Human kisspeptin (KISS1R) small molecule agonists, calcium flux assay in KISS1R-HEK293 cells (AID 1920064; active = well fitted curve in the direction sought with a large enough effect in the repeat runs; an effect the other way counts as inactive or inconclusive)
Method in brief: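 HEK293 cells stably expressing human KISS1R were loaded with calcium dye for 1 h at 37 C, then given compound; fluorescence (Ex/Em 480/540) was read kinetically for 3 min. Fifteen concentrations, triplicate.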

[5] = G protein-coupled receptor (GPCR) small molecule agonists, calcium flux assay: HEK293 wild type cell line counter screen (AID 1920065)
Method in brief: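 Wild-type HEK293 cells plated 18 h, loaded with calcium dye 1 h at 37 C, then compounds added in agonist mode (ATP as positive control). Kinetic fluorescence Ex/Em 480/540 recorded 3 min at 1 sec intervals; 15 concentrations, triplicate.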

[6] = p53 small molecule agonists, cell-based qHTS assay with human liver microsomes (AID 1963577);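 also: p53 response element beta-lactamase reporter cells with liver microsomes plus NADPH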
Method in brief: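 In this qHTS, p53 response-element beta-lactamase cells receive test compound together with a microsome/NADPH activating system (0.5 mg/mL final each) and are incubated 16 h at 37 C before LiveBLAzer fluorescence detection.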

[7] = p53 small molecule agonists, cell-based qHTS assay with rat liver microsomes (AID 1963578)
Method in brief: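 Agonist mode in p53RE-bla reporter cells, with compounds co-incubated 16 h at 37 C alongside 0.5 mg/mL rat liver microsomes and 0.5 mg/mL NADPH (final), followed by a 2 h LiveBLAzer detection step.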

[8] = p53 small molecule agonists, cell-based qHTS assay with human liver microsomes: qHTS cell viability counter screen (AID 1963579); also: nearly all actives have a fitted effect of over 45% in size
Method in brief: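 Metabolically activated exposure: compounds, human liver microsomes and NADPH (0.5 mg/mL final apiece) were added to p53RE-bla cells seeded 5 h earlier, left 16 h at 37 C, and then assessed for viability by CellTiter-Glo luminescence.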

[9] = p53 small molecule agonists, cell-based qHTS assay: qHTS cell viability counter screen (AID 1963581); also: nearly all actives have a fitted effect of over 45% in size; also: potency is read from the fitted curve at half-maximal effect
Method in brief: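 p53RE-bla HCT-116 cells, compounds added 5 h after plating and incubated 16 h at 37 C. Cytotoxicity measured in the same wells as intracellular ATP by CellTiter-Glo luminescence after 30 min at room temperature.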

[10] = target: 5-hydroxytryptamine receptor 2A (Homo sapiens) (UniProt P28223); test: 5-hydroxytryptamine receptor 2A (HTR2A) small molecule antagonists, cell-based qHTS assay (AID 1963586); also: nearly all actives have a fitted effect of over 45% in size
Method in brief: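 Antagonist-mode intracellular calcium assay: DOI (4 nM) added after 5 min compound pre-incubation at room temperature to dye-loaded HTR2A-CHO cells. Fluorescence followed for 3 min, sampled every second.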

[11] = target: 5-hydroxytryptamine receptor 2A (Homo sapiens) (UniProt P28223); test: 5-hydroxytryptamine receptor 2A (HTR2A) small molecule agonists, cell-based qHTS assay (AID 1963587); also: nearly all actives have a fitted effect of over 30% in size
Method in brief: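 HTR2A-CHO cells, plated 18 h at 37 C/5% CO2, dye-loaded 1 h at 37 C; compounds in DMSO added by pin tool (agonist mode). Intracellular calcium flux read as kinetic fluorescence on FDSS over 2 min at 1 s intervals.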

[12] = target: Muscarinic acetylcholine receptor M1 (Homo sapiens) (UniProt P11229); test: Cholinergic receptor muscarinic 1 (CHRM1) small molecule antagonists, cell-based qHTS assay (AID 1963588); also: nearly all actives have a fitted effect of over 40% in size; also: potency is read from the fitted curve at half-maximal effect
Method in brief: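 CHRM1-CHO calcium-flux assay, antagonist mode. Cells were seeded 18 h, dye-loaded 1 h at 37 C and given compound for 5 min at RT, then acetylcholine was added at 50nM. FDSS fluorescence was read 3 min; 15 concentrations, three runs.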

[13] = target: Muscarinic acetylcholine receptor M1 (Homo sapiens) (UniProt P11229); test: Cholinergic receptor muscarinic 1 (CHRM1) small molecule agonists, cell-based qHTS assay (AID 1963589); also: nearly all actives have a fitted effect of over 35% in size
Method in brief: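 CHO cells stably expressing human CHRM1 were loaded with calcium dye for 1 h at 37 C, then compound was added in agonist mode. Intracellular calcium fluorescence was followed kinetically at 1 s intervals. Fifteen concentrations were tested in three independent runs.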

[14] = cAMP Responsive Elements (CRE) small molecule agonists, cell-based qHTS assay (AID 1963590)
Method in brief: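 CRE-bla HEK 293T cells, 2,000/well in DMEM with 10% dialyzed FBS and 25 mM HEPES, pre-incubated 18 h at 37 C, then exposed to compound 3 h at 37 C. Beta-lactamase reporter read with LiveBLAzer B/G FRET substrate after 2 h at room temperature.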

[15] = target: Beta-2 adrenergic receptor (Homo sapiens) (UniProt P07550); test: Adrenergic beta2 receptor (ADRB2) small molecule antagonists, cell-based qHTS assay (AID 1963592); also: series mostly up to about 92 µM; nearly all actives have a fitted effect of over 50% in size
Method in brief: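 Cells (CHO, stable ADRB2 overexpression) incubated 18-20hr at 37C; compounds added from DMSO; agonist mix (1nM isoproterenol, 100uM IBMX, 25uM Ro-20-1724) added; 0.5hr RT; d2-cAMP and anti-cAMP-cryptate added; 1hr RT; 665/615 nm read.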

[16] = target: Beta-2 adrenergic receptor (Homo sapiens) (UniProt P07550); test: Adrenergic beta2 receptor (ADRB2) small molecule agonists, cell-based qHTS assay (AID 1963593);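 also: CHO cells stably overexpressing human ADRB2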
Method in brief: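 CHO cells stably over-expressing ADRB2 were plated overnight at 37C, then dosed with compounds plus a stimulation mix containing 100uM IBMX and 25uM Ro-20-1724 for 0.5hr at room temperature. cAMP was measured by HTRF competition, 1hr.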

[17] = target: D(2) dopamine receptor (Homo sapiens) (UniProt P14416); test: Dopamine D2 receptor (DRD2) small molecule agonists, cell-based qHTS assay (AID 1963594); also: nearly all actives have a fitted effect of over 35% in size
Method in brief: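 HEK293 cells stably expressing DRD2 were cultured 24 h at 37 C, then given Ro20-1724 (0.1 mM final) and compounds for 10 min at room temperature. NKH477 (200nM) was then added for 30 min. cAMP was read by HTRF.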

[18] = target: D(2) dopamine receptor (Homo sapiens) (UniProt P14416); test: Dopamine D2 receptor (DRD2) small molecule antagonists, cell-based qHTS assay (AID 1963595; active = well fitted inhibition curve with a large enough effect in the signal ratio in the repeat runs, with a control signal flat; the % refers to the signal ratio; also: potency is read from the fitted curve at half-maximal effect)
Method in brief: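 In this cell-based antagonist screen, compounds act for 10 min at room temperature before a 30 min challenge with 12 nM quinpirole and 200 nM NKH477. cAMP is quantified by HTRF competition in DRD2-HEK293 cells containing 0.1 mM Ro20-1724.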

[19] = p53 small molecule agonists, cell-based qHTS assay (AID 1963582; active = well fitted activation curve with a large enough effect in the signal ratio in the repeat runs, not every such curve was filed as active; the % refers to the signal ratio)
Method in brief: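 p53RE-bla reporter cells, compounds added in DMSO after 5 h plating, incubated 16 h at 37 C. Beta-lactamase read via 2 h room-temperature LiveBLAzer B/G FRET substrate, fluorescence intensity.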

[20] = cAMP Responsive Elements (CRE) small molecule antagonists, cell-based qHTS assay (AID 1963591; active = well fitted inhibition curve with a large enough effect in the signal ratio in the repeat runs, not every such curve was filed as active; the % refers to the signal ratio)
Method in brief: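 CRE-bla HEK293T cells plated 18 h, then given compound plus NKH477 at 0.25 uM final for 3 h at 37C. Beta-lactamase reporter read with LiveBLAzer B/G FRET substrate after 2 h at room temperature.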

Sequence of Beta-2 adrenergic receptor (Homo sapiens) (P07550 whole entry, looked up): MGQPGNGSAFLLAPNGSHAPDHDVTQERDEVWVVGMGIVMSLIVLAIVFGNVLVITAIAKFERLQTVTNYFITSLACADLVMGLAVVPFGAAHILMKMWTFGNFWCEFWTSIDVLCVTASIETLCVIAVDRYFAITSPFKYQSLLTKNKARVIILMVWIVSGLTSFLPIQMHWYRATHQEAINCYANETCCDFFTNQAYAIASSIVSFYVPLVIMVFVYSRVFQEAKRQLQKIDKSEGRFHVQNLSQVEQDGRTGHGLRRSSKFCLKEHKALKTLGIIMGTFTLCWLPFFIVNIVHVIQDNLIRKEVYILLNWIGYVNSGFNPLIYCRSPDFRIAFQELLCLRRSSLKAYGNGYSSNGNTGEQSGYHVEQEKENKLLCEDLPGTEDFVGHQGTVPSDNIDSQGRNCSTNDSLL
Sequence of 5-hydroxytryptamine receptor 2A (Homo sapiens) (P28223 whole entry, looked up): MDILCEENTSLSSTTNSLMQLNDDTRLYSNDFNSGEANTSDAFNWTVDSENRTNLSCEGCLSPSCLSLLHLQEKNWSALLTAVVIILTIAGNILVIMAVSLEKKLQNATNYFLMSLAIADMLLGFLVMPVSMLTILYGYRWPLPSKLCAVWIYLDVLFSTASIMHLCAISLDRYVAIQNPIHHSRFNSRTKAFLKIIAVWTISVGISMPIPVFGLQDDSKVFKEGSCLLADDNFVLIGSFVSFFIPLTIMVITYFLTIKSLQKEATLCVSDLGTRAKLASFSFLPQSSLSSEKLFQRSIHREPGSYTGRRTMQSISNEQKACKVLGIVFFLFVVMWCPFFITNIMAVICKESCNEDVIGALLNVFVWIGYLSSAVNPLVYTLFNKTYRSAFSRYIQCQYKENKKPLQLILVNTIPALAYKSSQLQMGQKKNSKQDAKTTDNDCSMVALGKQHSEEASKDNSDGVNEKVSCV
Sequence of KiSS-1 receptor (Homo sapiens) (Q969F8 whole entry, looked up): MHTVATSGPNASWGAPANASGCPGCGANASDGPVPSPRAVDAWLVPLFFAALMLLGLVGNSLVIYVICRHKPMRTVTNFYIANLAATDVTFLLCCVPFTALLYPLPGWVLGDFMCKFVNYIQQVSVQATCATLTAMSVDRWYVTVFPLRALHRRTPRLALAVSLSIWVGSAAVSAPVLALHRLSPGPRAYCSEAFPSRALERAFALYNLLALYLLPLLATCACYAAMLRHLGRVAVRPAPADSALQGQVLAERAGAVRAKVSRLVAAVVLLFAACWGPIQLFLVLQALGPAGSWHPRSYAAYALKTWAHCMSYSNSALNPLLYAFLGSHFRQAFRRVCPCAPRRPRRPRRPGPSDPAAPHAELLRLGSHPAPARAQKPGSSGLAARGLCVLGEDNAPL
Sequence of Gonadotropin-releasing hormone receptor (Homo sapiens) (P30968 whole entry, looked up): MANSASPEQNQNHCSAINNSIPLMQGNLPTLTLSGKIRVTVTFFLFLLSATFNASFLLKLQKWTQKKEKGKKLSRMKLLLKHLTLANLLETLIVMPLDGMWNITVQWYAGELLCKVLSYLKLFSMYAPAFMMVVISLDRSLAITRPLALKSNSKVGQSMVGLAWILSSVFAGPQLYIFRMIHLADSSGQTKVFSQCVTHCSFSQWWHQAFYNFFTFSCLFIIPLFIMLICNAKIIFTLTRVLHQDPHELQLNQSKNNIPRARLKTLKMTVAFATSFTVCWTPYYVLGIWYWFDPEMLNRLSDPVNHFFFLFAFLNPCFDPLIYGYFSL
Sequence of D(2) dopamine receptor (Homo sapiens) (P14416 whole entry, looked up): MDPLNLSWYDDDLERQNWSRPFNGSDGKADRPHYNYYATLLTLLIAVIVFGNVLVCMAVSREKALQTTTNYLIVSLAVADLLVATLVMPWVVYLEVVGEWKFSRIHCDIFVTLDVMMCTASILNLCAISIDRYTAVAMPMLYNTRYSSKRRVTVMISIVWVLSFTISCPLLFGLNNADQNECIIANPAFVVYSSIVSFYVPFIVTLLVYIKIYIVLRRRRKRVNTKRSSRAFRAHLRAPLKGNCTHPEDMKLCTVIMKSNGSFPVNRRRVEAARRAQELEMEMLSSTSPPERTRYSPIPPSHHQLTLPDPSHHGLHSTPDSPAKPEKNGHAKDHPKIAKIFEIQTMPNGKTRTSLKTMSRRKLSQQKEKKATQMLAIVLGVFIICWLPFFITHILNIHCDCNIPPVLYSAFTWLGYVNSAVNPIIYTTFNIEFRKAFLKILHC
Sequence of Muscarinic acetylcholine receptor M1 (Homo sapiens) (P11229 whole entry, looked up): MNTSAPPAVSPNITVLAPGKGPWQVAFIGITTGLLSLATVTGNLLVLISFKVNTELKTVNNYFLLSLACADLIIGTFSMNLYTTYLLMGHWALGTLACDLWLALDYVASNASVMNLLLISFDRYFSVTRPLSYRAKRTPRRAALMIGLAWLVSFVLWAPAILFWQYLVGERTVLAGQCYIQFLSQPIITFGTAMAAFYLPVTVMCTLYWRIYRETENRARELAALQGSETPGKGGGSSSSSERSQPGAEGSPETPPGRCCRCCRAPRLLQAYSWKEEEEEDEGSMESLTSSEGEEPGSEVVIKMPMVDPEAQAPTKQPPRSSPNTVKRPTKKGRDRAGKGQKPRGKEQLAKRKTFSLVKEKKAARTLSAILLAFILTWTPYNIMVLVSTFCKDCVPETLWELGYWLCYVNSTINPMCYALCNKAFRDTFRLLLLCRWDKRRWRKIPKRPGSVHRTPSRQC

SMILES	Potency [1]	Potency [2]	Potency [3]	outcome [4]	outcome [5]	Potency [6]	Potency [7]	Potency [8]	Potency [9]	Potency [10]	Potency [11]	Potency [12]	Potency [13]	Potency [14]	Potency [15]	Potency [16]	Potency [17]	Potency [18]	Potency [19]	Potency [20]
Nc1cccc(S(=O)(=O)c2cccc(N)c2)c1	inactive	inactive	inactive	inactive	inactive	inactive	inactive	inactive	inactive	inactive	inactive	inactive	inactive	inactive	inactive	inactive	inactive	inactive		
COc1ccc([C@@H]2Sc3ccccc3N(CCN(C)C)C(=O)[C@@H]2OC(C)=O)cc1	inactive	inactive	inactive	inactive	inactive	inactive	inactive	inactive	inactive					inactive	inactive	inactive	inactive	inactive	inactive	
c1ccc([C@H]2CN3CCSC3=N2)cc1	inactive	inactive	inactive	inactive	inactive	inactive	inactive	inactive	inactive					inactive	inactive		inactive	inactive	inactive	inactive
c1ccc(C[P+](c2ccccc2)(c2ccccc2)c2ccccc2)cc1	inactive	inactive	inactive	inactive	inactive	inactive	inactive	inactive	inactive	inactive	inactive	4.72 µM (active)	inactive		inactive	inactive	inactive	inactive		
CCO	inactive	inactive	inactive	inactive	inactive	inactive	inactive	inactive	inactive					inactive	inactive		inactive	inactive	inactive	inactive
Cc1cccc(C(C)(C)C)c1O	inactive	inactive	inactive	inactive	inactive	inactive	inactive	inactive	inactive				inactive	inactive		inactive	inactive	inactive	inactive	inactive
O=C(O)P(=O)(O)O	inactive	inactive	inactive	inactive	inactive	inactive	inactive	inactive	inactive					inactive	inactive	inactive	inactive	inactive	inactive	inactive
O=C(Nc1cccc2c(=O)cc(-c3nn[nH]n3)oc12)c1ccc(OCCCCc2ccccc2)cc1	inactive	inactive	inactive	inactive	inactive	inactive	inactive	inactive		inactive	inactive	inactive	inactive		inactive		inactive	inactive	inactive	
O=C(NCCN1CCOCC1)c1ccc(Cl)cc1	inactive	inactive	inactive	inactive	inactive	inactive	inactive	inactive	inactive					inactive	inactive	inactive	inactive	inactive	inactive	inactive
COc1cc(-c2nc(NC(=O)c3cc4cc(C)cc(C)c4n3CC(=O)O)sc2CCC2CCCCC2)c(OC)cc1Cl	17.7 µM (active)	12.5 µM (active)	inactive	inactive	inactive	inactive	inactive	inactive	6.65 µM (active)	inactive	inactive	inactive	inactive		inactive		inactive	inactive		
CCN(CC)CCNC(=O)c1cc(Cl)c(N)cc1OC	inactive	inactive	inactive	inactive	inactive	inactive	inactive	inactive	inactive					inactive	inactive		inactive	1.68 µM (active)	inactive	inactive
Nc1nc(N)nc(-c2cc(Cl)ccc2Cl)n1	inactive	inactive	inactive	inactive	inactive	inactive	inactive	inactive	inactive					inactive	inactive			inactive	inactive	inactive
CCCC(C)C=O (centres undefined)	inactive	inactive	inactive	inactive	inactive	inactive	inactive	inactive	inactive	inactive	inactive	inactive	inactive	inactive	inactive		inactive			inactive
CCCOc1ccc(C(=O)OCCN(CC)CC)cc1N	inactive	inactive	inactive	inactive	inactive	inactive	inactive	inactive	inactive					inactive	inactive	inactive	inactive	inactive	inactive	inactive
CCOC(=O)c1ccc(OC(=O)CCCCCN=C(N)N)cc1	inactive	inactive	inactive	inactive	inactive	inactive	inactive	inactive			inactive	7.29 µM (active)	inactive	inactive	inactive	inactive	inactive		inactive	inactive
